ERp5 inh = inhibitors of ERp5-driven insulin aggregation, primary screen, biochemical, turbidity, absorbance 650 nm, single point; 90 min; inhibition, % at 9.99 µM; 0.05% of 350,000 active; AID 651711, 2012;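 active = mean replicate inhibition above about 25%, with every replicate also reaching it, limit read from the data, passing the limit was not always enough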
PvdQ acylase = P. aeruginosa PvdQ acylase inhibitors, primary screen, biochemical, fluorescence, plate reader and imaging, single point; purified PvdQ acylase; inhibition, % at 10 µM; 0.063% of 340,000 active; in the data active = inhibition above about 30%, passing the limit was not always enough;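 also: 0% = vehicle neutral wells and 100% = reference inhibitor wells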
Efflux pump inh = inhibitors of Candida efflux pumps in yeast, primary screen, S. cerevisiae, Nile Red, multiplex | 0.44% of 330,000 active | S. cerevisiae Candida pump triplex | inhibition, % at 10 µM;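 active = plate passing quality check with inhibition over a set limit, or well fluorescence over plate mean plus 4 SD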;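 also: Nile Red retained in pooled yeast measured as flow cytometry median fluorescence; 0% = buffer negative control and 100% = Enniatin B positive control; higher means more Nile Red kept so more efflux inhibition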
Rtt109 Vps75 = inhibitors of C. albicans Rtt109/Vps75 HAT, primary screen, biochemical, ThioGlo CoA-SH fluorescence, plate reader; AID 540336, 2011; purified Rtt109/Vps75, 4 h; inhibition, % at 34.9 µM; 0.16% of 330,000 active;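 active = inhibition of at least 50% in every replicate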
PDI turbidity = inhibitors of human PDI, primary screen, biochemical, turbidity, single point, plate reader; PDI insulin aggregation turbidity, A650, 90 min; AID 588391, 2011; inhibition, % at 10 µM; Protein disulfide-isomerase (Homo sapiens), P07237; 0.052% of 350,000 active;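 active = mean inhibition across replicates of 30% or more, whatever share of single replicates reach that level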
Target sequence (P07237 whole entry, looked up): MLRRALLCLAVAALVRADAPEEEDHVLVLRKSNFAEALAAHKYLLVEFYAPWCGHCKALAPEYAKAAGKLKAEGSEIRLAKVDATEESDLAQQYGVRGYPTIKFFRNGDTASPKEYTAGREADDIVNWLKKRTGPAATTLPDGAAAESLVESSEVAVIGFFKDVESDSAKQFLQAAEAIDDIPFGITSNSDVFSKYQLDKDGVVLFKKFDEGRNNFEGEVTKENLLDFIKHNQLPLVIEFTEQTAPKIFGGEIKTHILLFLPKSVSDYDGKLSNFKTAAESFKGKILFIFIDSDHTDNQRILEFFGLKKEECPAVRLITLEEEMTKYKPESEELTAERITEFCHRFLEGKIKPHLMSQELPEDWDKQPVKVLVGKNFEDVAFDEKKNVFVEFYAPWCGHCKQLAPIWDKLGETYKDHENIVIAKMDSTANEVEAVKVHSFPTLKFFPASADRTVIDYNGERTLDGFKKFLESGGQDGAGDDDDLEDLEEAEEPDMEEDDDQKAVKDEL
Yeast cmpd fluor = flagged as fluorescent in efflux inhibitor counter-screen; AID 588517; shares compounds with Efflux pump inh; 4% of 1,700 active; S. cerevisiae AD/pABC3, compound fluorescence, flow cytometry; fluorescence ratio to DMSO, % at 10 µM;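 active = fluorescence ratio to DMSO above its plate's cutoff, the plate mean ratio plus 5 SD, cut at about 210% in these data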;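 also: unstained yeast with no Nile Red so the signal is compound autofluorescence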
Mdr1 pump inh = inhibitors of Candida albicans Mdr1 efflux, confirmation, flow cytometry, singleplex, Cherry Pick1 set; 1% of 1,700 active; inhibition, % at 10 µM; shares compounds with Efflux pump inh; S. cerevisiae AD/CaMDR1, Nile Red efflux; in the data active = inhibition above about 26%;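 also: 0% = DMSO vehicle and 100% = reference inhibitor; higher means more Nile Red retained so more efflux inhibition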
Cdr2 pump inh = inhibitors of Candida albicans Cdr2 efflux pump, confirmation, S. cerevisiae AD/CaCDR2, flow cytometry, cherry pick 1, singleplex; shares compounds with Efflux pump inh; 4% of 1,700 active; Nile Red retention; AID 588520, 2011; Nile Red retention ratio vs DMSO, % at 10 µM; in the data active = Nile Red retention ratio vs DMSO above about 190%;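 also: higher ratio means more blocking of Cdr2 efflux of the dye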
CaCdr1 efflux inh = inhibitors of Candida albicans Cdr1 efflux pump, confirmation, S. cerevisiae AD/CaCDR1, flow cytometry, cherry pick 1, singleplex; shares compounds with Efflux pump inh; Nile Red efflux; inhibition, % at 10 µM; 1% of 1,700 active;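 active = inhibition above the screen-wide mean plus twice its standard deviation, cut at about 32% in these data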
An asterisk follows results filed as active; . = no result shown. The list is not random: actives were taken first. Their share in the collection is about 0.54%.

SMILES	ERp5 inh	PvdQ acylase	Efflux pump inh	Rtt109 Vps75	PDI turbidity	Yeast cmpd fluor	Mdr1 pump inh	Cdr2 pump inh	CaCdr1 efflux inh
Cc1ccc(C(=O)NC(=S)Nc2ccc(Oc3ccc(Cl)cc3)cc2)cc1	.	-3	0	0	-4	.	.	.	.
CC(=O)N[C@H]1C=C[C@H](CC(=O)NCc2ccc(Cl)cc2)O[C@H]1CO	-5	.	.	.	.	.	.	.	.
COc1ccccc1CNS(=O)(=O)c1ccc2c(c1)CC(C)N2C(=O)C1CCC1 (stereo not given)	1	-24	0	-7	-9	113	0	129	0
Cc1ccc2nc(SCC(=O)N3c4ccccc4CC3C)c(C)cc2c1 (stereo not given)	.	-4	112*	4	0	103	0	104	0
Cc1ccc(CNC(=O)C(=O)NCC2OCCN2S(=O)(=O)c2ccc(C)cc2)cc1 (stereo not given)	0	8	0	-6	-3	.	.	.	.
COc1cccc(-c2sc3ccccc3c2-c2ccc(OCCN3CCCC3)cc2)c1	3	-3	1	-2	3	.	.	.	.
C[C@@H]1O[C@@H](OC[C@H]2O[C@@H](Oc3cc(O)c4c(=O)cc(-c5ccc(O)c(O)c5)oc4c3)[C@H](O)[C@@H](O)[C@@H]2O)[C@H](O)[C@H](O)[C@H]1O	.	-4	0	7	4	.	.	.	.
Cc1noc(C)c1S(=O)(=O)Nc1ccc2c(c1)C(=O)N([C@H](C)CO)C[C@@H](C)[C@@H](CN(C)C(=O)Nc1ccc(C(F)(F)F)cc1)OCCCC[C@@H](C)O2	0	.	.	.	.	.	.	.	.
CC(C)C(=O)N1CCC2(CC1)Oc1ccc(F)cc1C(=O)C21CC(c2ccc(Cl)cc2)=NO1 (stereo not given)	2	-3	36*	-16	-1	99	2	114	0
Cc1ccc(C)c(C(=O)COC(=O)c2ccc(C)c(S(=O)(=O)N3CCOCC3)c2)c1	-3	-5	1.1*	6	5	87	0	95	0
COc1ccc(-c2nnc(NC(=O)c3ccc4c(c3)OCCO4)o2)cc1	-3	-4	0	-3	3	.	.	.	.
COc1ccc(-c2nc(Cn3c(SCc4cccc(F)c4)nc4ccncc43)c(C)o2)cc1OC	-3	-7	0.5*	0	.	108	1	106	0
CN1CCN(C(=O)C[C@H]2CC[C@@H]3[C@@H](COc4ccc(NC(=O)C5CCC5)cc4C(=O)N3C)O2)CC1	3	.	.	.	.	.	.	.	.
CCc1cc2c(=O)n(Cc3ccccc3)c(SC3CCOC3=O)nc2s1 (stereo not given)	5	-17	0.9*	9	2	98	0	112	0
O=C(CSc1nnc(-c2ccco2)n1Cc1ccco1)NCc1cccs1	.	-8	0	-6	17	.	.	.	.
COC/C=C/C1=CC2=CC(=O)C(C)(OC(=O)c3cnc4ccccc4n3)C(=O)C2=CN1CC(C)C (stereo not given)	.	2	0.9*	3	2	103	0	100	0
CO[C@H]1CN(C)C(=O)c2cc(NC(=O)C3CC3)ccc2OC[C@@H](C)N(C(=O)Cc2ccccn2)C[C@@H]1C	0	.	.	.	.	.	.	.	.
COc1ccc(C2c3ccc(O)cc3Oc3ncn(CC(C)C)c(=N)c32)cc1 (stereo not given)	4	0	0	-3	8	.	.	.	.
COc1ccccc1C(=O)COC(=O)c1ccccc1OCC(=O)Nc1ccc(SC(F)F)cc1	-1	15	11*	6	2	103	0	107	0
CN1[C@@H]2c3ccc(C4=CCCC4)c(=O)n3C[C@@H]2[C@@H](CO)[C@@H]1C(=O)NCc1ccccc1F	-2	.	.	.	.	.	.	.	.
C[C@@H]1CN([C@H](C)CO)C(=O)c2cc(NC(=O)NC3CCCCC3)ccc2O[C@@H](C)CCCCO[C@@H]1CN(C)S(=O)(=O)c1cn(C)cn1	3	.	.	.	.	.	.	.	.
O=C(Cc1ccncc1)NCC[C@H]1CC[C@H](NC(=O)C2CCOCC2)[C@@H](CO)O1	2	.	.	.	.	.	.	.	.
COC(=O)c1ccc(C2OCC(C)(C)CO2)cc1	-5	-9	1.1*	-4	-1	93	0	101	0
CCCC#Cc1cnc2c(c1)C(=O)N([C@@H](C)CO)C[C@H](C)[C@H](CN(C)C(=O)c1ccc(F)cc1)O2	-5	.	.	.	.	.	.	.	.
C[C@H](CO)N1C[C@H](C)[C@@H](CN(C)S(=O)(=O)c2cccs2)OCCCC[C@H](C)Oc2ccc(NC(=O)CCCN(C)C)cc2C1=O	5	.	.	.	.	.	.	.	.
SMILES	ERp5 inh	PvdQ acylase	Efflux pump inh	Rtt109 Vps75	PDI turbidity	Yeast cmpd fluor	Mdr1 pump inh	Cdr2 pump inh	CaCdr1 efflux inh
COc1cccc(-c2ccc3c(c2)[C@@H]2[C@@H](CCN2S(=O)(=O)c2cccc(OC)c2)[C@@H](CO)N3)c1	4	.	.	.	.	.	.	.	.
O=C(NC(=S)Nc1ccc2ncccc2c1)c1ccccc1	0	-10	0	-7	-2	.	.	.	.
C/C=C/c1ccc2c(c1)O[C@H](CN(C)Cc1ccccn1)[C@@H](C)CN([C@@H](C)CO)S2(=O)=O	1	.	.	.	.	.	.	.	.
Cc1ccc(S(=O)(=O)Nc2ccc(N3CCOCC3)nc2)cc1	-9	12	0	6	1	.	.	.	.
Cc1ccsc1/C=N\NC(=O)c1n[nH]c2c1CCC2	.	-6	11*	1	-1	87	0	94	0
O=C(C[C@H]1C=C[C@H](NS(=O)(=O)c2ccccc2)[C@@H](CO)O1)N1CCC(Cc2ccccc2)CC1	-8	.	.	.	.	.	.	.	.
CCOC(=O)N1CCN(C(=S)NC(=O)c2ccc(F)c(F)c2)CC1	6	-15	1.6*	-9	9	95	0	104	0
O=C(CN1C(=O)CC(c2ccco2)Sc2ccccc21)NCc1ccc2c(c1)OCO2 (stereo not given)	-4	-7	9.8*	8	4	82	0	87	0
COC(=O)c1c(NC(=O)c2ccn(C)n2)sc2c1CCC2	1	1	0	11	-3	102	0	106	0
CO[C@H]1CN(C)C(=O)c2ccc(NS(C)(=O)=O)cc2OC[C@H](C)N(CCC(F)(F)F)C[C@H]1C	-3	.	.	.	.	.	.	.	.
N#C[C@@H]1[C@@H](c2ccc(C#Cc3cccnc3)cc2)[C@@H](CO)N1C(=O)C1CCCC1	7	.	.	.	.	.	.	.	.
C[C@H]1CN([C@@H](C)CO)C(=O)c2cc(NC(=O)Nc3cccc4ccccc34)ccc2O[C@@H]1CN(C)Cc1ccc(-c2ccccc2)cc1	-5	-4	1.8*	-27	2	97	0	188*	0
Cc1ccc2nc(-c3cccc(N)c3)oc2c1	-4	4	0	28	-3	.	.	.	.
